The source made the active and inactive calls. The rule behind the calls is not given here.
molecular target: Pantothenate synthetase (Mycobacterium tuberculosis (strain ATCC 25618 / H37Rv)) (UniProt P9WIL5); experiment: Recombinant Mtb pantothenate synthetase (PanC) inhibitors, coupled enzyme, confirmatory (AID 375); conditions: coupled enzyme assay; at 10 µM, active compounds read high;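 note: 0% = full reaction with vehicle and 100% = no enzyme background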
Sequence (P9WIL5 whole entry, looked up): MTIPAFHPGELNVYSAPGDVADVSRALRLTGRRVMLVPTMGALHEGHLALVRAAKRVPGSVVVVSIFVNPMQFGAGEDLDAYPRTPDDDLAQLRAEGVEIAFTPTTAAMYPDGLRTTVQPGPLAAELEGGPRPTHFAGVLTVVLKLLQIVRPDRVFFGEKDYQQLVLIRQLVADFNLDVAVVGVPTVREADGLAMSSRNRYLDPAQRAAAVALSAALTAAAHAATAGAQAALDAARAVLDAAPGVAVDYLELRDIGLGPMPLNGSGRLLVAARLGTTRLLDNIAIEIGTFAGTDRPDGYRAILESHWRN

| Compound | inhibition |
| --- | --- |
| C=CCn1c(SCC(=O)O)nnc1-c1cccc(Cl)c1 | 0% (inactive) |
| O=S(=O)(c1cccc2c(S(=O)(=O)N3CCCC3)cccc12)N1CCCC1 | 0% (inactive) |
| O=C(OCc1ccc2c(c1)OCO2)c1ccc(S(=O)(=O)N2CCCCC2)cc1 | 0% (inactive) |
| O=C(CSc1nnc2ncccn12)N1CCCCCC1 | 0% (inactive) |
| O=C(CSc1nnc(CNC(=O)c2cccs2)o1)NC1CCCC1 | 0% (inactive) |
| O=C1Nc2ccccc2OC1CC(=O)N1CCCC1 (stereo not given) | 0% (inactive) |
| Cc1nc2ccccn2c1/C(O)=C1\C(=O)C(=O)N(CCCN(C)C)C1c1ccc(F)cc1 (stereo not given) | 4% (inactive) |
| O=C(NCc1n[nH]c(=S)n1-c1ccc(F)cc1)c1ccco1 | 0% (inactive) |
| COc1ccc(OC)c(S(=O)(=O)NCCC2=CCCCC2)c1 | 6% (inactive) |
| O=C(CCN1C(=O)C2C3C=CC(C3)C2C1=O)Nc1c(F)cc(F)cc1Br (stereo not given) | 0% (inactive) |
| c1ccc(-n2ncc3c(NCc4cccs4)ncnc32)cc1 | 0% (inactive) |
| CCC(=O)N[C@@H]1CC(C(C)(C)NC(=O)CC)CC=C1C (stereo not given in full) | 6% (inactive) |
| O=C(c1ccco1)N1CCN(C(=O)c2ccc(Cn3cc(Br)cn3)o2)CC1 | 4% (inactive) |
| Cc1cccc(C2c3c(n(C)c(=O)n(C)c3=O)N=C3c4ccccc4C(=O)C32)c1 (stereo not given) | 7% (inactive) |
| O=C(OCC(=O)c1cccs1)C1=COCCO1 | 0% (inactive) |
| c1ccc2[nH]c(CSc3nnc(-c4ccncc4)o3)nc2c1 | 4% (inactive) |
| COc1ccc(S(=O)(=O)N2CCCC(C(=O)N3CCCCCC3)C2)cc1 (stereo not given) | 6% (inactive) |
| CSc1nc(N2CCOCC2)c2ccccc2n1 | 0% (inactive) |
| CC(=Nc1ccc(C)c(C)c1)C1=C(O)CCC1=O | 3% (inactive) |
| Cc1ccc(CCNC(=O)C2CCC(=O)N2C2CCCC2)cc1 (stereo not given) | 0% (inactive) |

| Compound | inhibition |
| --- | --- |
| O=C1CCC(c2ccccc2)N1C(=O)c1cccnc1 (stereo not given) | 0% (inactive) |
| Cc1cc2ncn(C(=O)c3c(-c4ccccc4)noc3C)c2cc1C | 5% (inactive) |
| O=C(CNC(=O)c1ccccc1C(=O)O)c1ccccc1 | 0% (inactive) |
| CC1CCN(C(=O)CSc2nnc(-c3ccc(S(=O)(=O)N4CCOCC4)cc3)n2C)CC1 | 4% (inactive) |
| CCOC(=O)N1CCC(N2C(=O)c3ccccc3C2Nc2ccc3c(C)cc(=O)oc3c2)CC1 (stereo not given) | 4% (inactive) |
| Cc1ccnc(NS(=O)(=O)c2ccc(NC(=O)Cc3cccs3)cc2)n1 | 3% (inactive) |
| Cc1cccc(N2CCN(C(=O)C3CCCN(S(=O)(=O)c4c(C)noc4C)C3)CC2)c1C (stereo not given) | 0% (inactive) |
| COc1ccc(OC)c(NC(=O)C2C3CC4OC(=O)C2C4C3)c1 (stereo not given) | 0% (inactive) |
| CC1CCCCN1C(=O)Cn1nnc(-c2cccnc2)n1 (stereo not given) | 0% (inactive) |
| CC1=C(C(=O)NC2CCCC(C)C2C)C2(CCCCC2)OC1=O (stereo not given) | 0% (inactive) |
| Cc1cc(C)nc(NC(=O)c2cnc3sccn3c2=O)n1 | 13% (inactive) |
| Cc1cc(C)n(-c2nc3sc4c(c3c3nnc(SCC(N)=O)n23)CC(C)(C)OC4)n1 | 0% (inactive) |
| CCN(CCCNC(=O)C1CCN(S(=O)(=O)c2cccc3nonc23)CC1)Cc1ccccc1 | 6% (inactive) |
| O=C(CCn1c(=S)[nH]c2ccccc2c1=O)NCC1CCCO1 (stereo not given) | 4% (inactive) |
| COC(=O)Oc1c(Br)c(=O)oc2ccccc12 | 0% (inactive) |
| O=C1c2ccccc2C(=O)N1c1cccc(-c2nc3ccccc3o2)c1 | 7% (inactive) |
| CCS(=O)(=O)N1CCC(C(=O)NCc2cccs2)CC1 | 2% (inactive) |
| CNC(=O)CSc1nnc(-c2ccc(S(=O)(=O)N3CCCC3)cc2)n1-c1cccc(C)c1C | 0% (inactive) |
| CCCCCn1c(CN2CCN(C(=O)OCC)CC2)nc2c1c(=O)[nH]c(=O)n2C | 3% (inactive) |
| CSc1cccc(NS(=O)(=O)c2ccccc2)c1 | 0% (inactive) |

From PubChem BioAssay
